CYP2C19 inh: blockers of cytochrome P450 2C19 activity – biochemical, luminescence, ADME assay, primary screen; P33261; CYP2C19 Supersomes, luciferin-H EGE luminescence, 30 min; inhibition, % at 5 µM; 21% of 96,000 active; AID 778, 2007;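 active means CYP2C19 inhibition above a set limit at 5 µM in the primary screen, cut at about 50% in these data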;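 further: plate controls were negative control wells for no effect and 2.5 mM tranylcypromine positive control for full effect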
CYP2C9 inhib: blockers of cytochrome P450 2C9 activity – biochemical, luminescence, ADME assay, primary screen; P11712; 20% of 96,000 active; CYP2C9 Supersomes, luciferin-H conversion; inhibition, % at 5 µM;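 active means blocking of liver enzyme CYP2C9 beyond about 50% at 5 µM, limit read from the data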
sEH act: soluble epoxide hydrolase activators, primary screen, biochemical, human sEH; AID 717, 2007; 0.04% of 91,000 active; activation, % at 2 µM; purified human sEH enzymatic activity, activator screen; Bifunctional epoxide hydrolase 2 (Homo sapiens), P34913; in the data active means activation above about 37%
Target sequence (P34913 whole entry, looked up): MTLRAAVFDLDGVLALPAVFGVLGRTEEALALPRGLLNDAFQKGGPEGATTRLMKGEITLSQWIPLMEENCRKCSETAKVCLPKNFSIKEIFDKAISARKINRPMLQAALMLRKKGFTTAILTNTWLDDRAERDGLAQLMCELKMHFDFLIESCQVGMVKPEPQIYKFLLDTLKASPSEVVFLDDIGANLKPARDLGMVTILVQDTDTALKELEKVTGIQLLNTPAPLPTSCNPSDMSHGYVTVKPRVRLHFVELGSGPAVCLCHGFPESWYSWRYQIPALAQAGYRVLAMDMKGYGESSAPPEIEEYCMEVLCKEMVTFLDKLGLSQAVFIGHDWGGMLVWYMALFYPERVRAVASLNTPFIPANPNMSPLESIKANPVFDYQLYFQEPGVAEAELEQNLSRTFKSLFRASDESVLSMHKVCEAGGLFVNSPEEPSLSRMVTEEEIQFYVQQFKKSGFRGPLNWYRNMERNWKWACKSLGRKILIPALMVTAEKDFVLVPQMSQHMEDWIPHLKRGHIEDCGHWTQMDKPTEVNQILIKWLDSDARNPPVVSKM
CYP2C9 activ: human CYP2C9 activators, primary screen, biochemical, luminescence; Cytochrome P450 2C9 (Homo sapiens), P11712; recombinant CYP2C9, luciferin-H conversion; hits give high values; factor 1 = untreated enzyme, 0 = blocked; activation factor at 5 µM; 1.4% of 96,000 active; AID 1024, 2008;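 active means activation factor of 2 or more for CYP2C9 at a 5 µM dose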;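 further: 0 = sulfaphenazole-blocked wells and 1 = vehicle-only wells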
CYP2C19 act: human CYP2C19 activators, primary screen, biochemical, luminescence | recombinant CYP2C19, luciferin-H EGE luminescence; hits give high values; 0 = fully inhibited enzyme, 1 = untreated enzyme | 96,000 tested, under 10 active | activation factor at 5 µM | AID 1025, 2008 | Cytochrome P450 2C19 (Homo sapiens), P33261;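 active means activation factor of at least 2 at 5 µM in the primary screen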;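 further: 0 = wells with 2.5 mM tranylcypromine and 1 = vehicle-only wells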
sEH inh: soluble epoxide hydrolase inhibitors, primary screen, biochemical, human sEH; recombinant human sEH enzymatic activity assay; AID 707, 2007; Bifunctional epoxide hydrolase 2 (Homo sapiens), P34913; 0.34% of 91,000 active; inhibition, % at 2 µM; in the data active means inhibition above about 80%
* marks the source's active call; other numbers are inactive results; · = not tested or not shown. Compounds with a hit are over-represented: about 27% of the library has one in this group of screens.

SMILES | CYP2C19 inh | CYP2C9 inhib | sEH act | CYP2C9 activ | CYP2C19 act | sEH inh
Cc1cccn2c(=O)c3cc(C(N)=S)c(=N)n(CCCOC(C)C)c3nc12 | 86.2* | 36.2 | 13.6 | 0.6 | 0.1 | -13.6
CC(C)(C)n1ncc2c(=O)n(CC(=O)NCc3ccccc3Cl)cnc21 | -10.2 | -38.3 | -4.4 | 1.4 | 1.1 | 4.0
Cc1ccc(C(C(=O)NC2CCCC2)N(Cc2ccco2)C(=O)CCC(=O)Nc2cc(C)on2)cc1 (stereo unspecified) | · | · | -7.0 | · | · | 3.7
Cc1cc(N2CCN(C)CC2)nc2ccc(NC(=O)c3ccc(Br)o3)cc12 | 2.4 | -7.3 | · | 1.1 | 1 | ·
CC1CC1C(=O)OCC(=O)NCc1ccc(Cl)cc1 (stereo unspecified) | 97.1* | 53.0* | 3.2 | 0.5 | 0 | -2.0
Cn1c(=NC(=O)CCl)sc2ccccc21 | -4.5 | -19.7 | 3.2 | 1.2 | 1 | -3.5
CCOC(=O)C1CCN(c2c(NC3CCCc4ccccc43)c(=O)c2=O)CC1 (stereo unspecified) | -13.1 | 2.0 | 4.1 | 1 | 1.1 | -4.2
Cn1c(NC(=O)COc2ccccc2)cc(=O)n(C)c1=O | 12.4 | 5.7 | 6.4 | 0.9 | 0.9 | -6.5
CC1(C)CC(=O)C=C(NCCN2CCN(C(=O)Nc3ccc(Cl)c(Cl)c3)CC2)C1 | 66.4* | 30.3 | -47.0 | 0.7 | 0.3 | 48.5
O=C(CN1C(=O)c2ccccc2S1(=O)=O)Nc1ccccc1 | 49.1 | 18.1 | 4.4 | 0.8 | 0.5 | -4.7
O=C(CSCc1cccc(CSCC(=O)Nc2ccc3ccccc3c2)n1)Nc1ccc2ccccc2c1 | 80.6* | 98.6* | -22.4 | 0 | 0.2 | 24.5
COc1ccccc1NS(=O)(=O)c1cccc(C(=O)OCC(=O)Nc2cc(C)on2)c1 | 40.1 | 38.5 | -8.5 | 0.6 | 0.6 | 7.1
Cc1ccc(N2C(N)=C(C#N)C(c3cccnc3)C3=C2CC(C)(C)CC3=O)cc1 (stereo unspecified) | 22.9 | 51.9* | 7.5 | 0.5 | 0.8 | -2.2
O=C(Cc1c(F)cccc1Cl)Nc1cccnc1 | 39.2 | 5.8 | 4.7 | 0.9 | 0.6 | -1.7
COc1cccc(NC(=O)C(NCC2CCCCC2)c2ccccc2)c1 (stereo unspecified) | 78.9* | 77.2* | -7.2 | 0.2 | 0.2 | 5.4
O=C(c1ccc(F)cc1)N1CCN(C2CC3CCC2C3)CC1 (stereo unspecified) | 75.6* | -1.8 | -7.3 | 1 | 0.2 | 6.9
COC(=O)c1coc(-c2ccc(C)cc2)c1C(=O)OC | 78.9* | 59.4* | 2.6 | 0.4 | 0.2 | 0.4
O=C(Nc1ccc(Cl)c(C(F)(F)F)c1)C1CCCN(S(=O)(=O)c2cnc[nH]2)C1 (stereo unspecified) | 93.3* | 93.8* | -92.0 | 0.1 | 0.1 | 91.8*
COc1ccc(N2CCN(CCCNC(=O)CC3Oc4ccc(C)cc4NC3=O)CC2)cc1 (stereo unspecified) | 12.8 | 77.3* | · | 0.2 | 0.9 | ·
CCOC(=O)C1=C(Cc2ccc(F)cc2)C(=O)c2ccccc2C1=O | 87.3* | 41.7 | -5.0 | 0.6 | 0.1 | 1.6
CCN1C(=O)C(CC(=O)Nc2c(C)cccc2C)SC1=Nc1ccc(S(N)(=O)=O)cc1 (stereo unspecified) | · | · | 2.5 | · | · | 0.1
CN1CCN(C(=O)c2ccc(-n3cccc3)cc2)CC1 | -0.3 | 42.5 | -5.2 | 0.6 | 1 | 7.8
O=C(Nc1ccc2c(c1)OCCO2)c1ccc(Br)o1 | 32.8 | 10.7 | -3.9 | 0.9 | 0.7 | 2.4
Cc1cccc(-c2csc(NC(=O)c3cnccn3)c2C(=O)OC(C)C)c1 | 29.6 | 50.5* | 4.0 | 0.5 | 0.7 | -0.8
CN(C)CCCNC(=O)c1ccc(CN(c2ccccc2)S(C)(=O)=O)cc1 | 20.9 | 64.5* | · | 0.4 | 0.8 | ·
COc1ccc(C(C(=O)NC2CCCCC2)N(Cc2cccs2)C(=O)Cc2c[nH]c3ccccc23)cc1OC (stereo unspecified) | -4.8 | 85.3* | -11.3 | 0.1 | 1 | 9.5
CCCc1nc2ccccc2[nH]1 | 2.3 | -24.7 | 4.5 | 1.2 | 1 | -5.2
CCOC(=O)C1=C(CC)OC(N)=C(C#N)C1c1cccs1 (stereo unspecified) | 53.3* | 44.8 | -3.0 | 0.6 | 0.5 | 5.2
CCOc1ccccc1C(=O)NC(C(=O)OCC(=O)Nc1nnc(-c2ccccc2)o1)C(C)C (stereo unspecified) | 16.2 | 20.0 | -2.8 | 0.8 | 0.8 | 2.4

Bioassay records as filed in PubChem.
